Measurements reported in PubChem BioAssay (NCI).
This is part of a sample that, as a whole, favours compounds with a hit. Of some 79,000 tested, about 15% had one in any assay. Rule as the data show it: active = growth inhibition above about 70%; inactive = the rest.

Tests used:
[1] = NCI Yeast Anticancer Drug Screen. Data for the rad50 strain (AID 155);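 also: 0% = growth of vehicle-only cultures of the same strain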; conditions: S. cerevisiae rad50 strain growth inhibition; at 50.0 µM; active compounds read high
Procedure, shortened: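 A DNA repair-deficient yeast mutant serves as the test organism; compound-induced growth inhibition is calculated against vehicle-treated cells.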

[2] = NCI Yeast Anticancer Drug Screen. Data for the mec2-1 strain (AID 157); conditions: S. cerevisiae mec2-1 strain, at 50.0 µM, active compounds read high
Procedure, shortened: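 Growth inhibition is read against vehicle-treated controls after compound exposure of the mec2-1 yeast strain, which is defective in DNA damage repair or cell cycle control.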

[3] = NCI Yeast Anticancer Drug Screen. Data for the sgs1 mgt1 strain (AID 161);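 also: 0% = growth of cultures given vehicle only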; conditions: S. cerevisiae sgs1 mgt1 strain, at 50.0 µM, active compounds read high
Procedure, shortened: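 Growth of a repair-deficient yeast mutant was monitored after compound treatment and expressed as inhibition relative to vehicle-treated cultures.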

[4] = NCI Yeast Anticancer Drug Screen. Data for the cln2 rad14 strain (AID 165);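 also: 0% = growth equal to vehicle treated cultures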; conditions: S. cerevisiae cln2 rad14 strain, at 50.0 µM, active compounds read high
Procedure, shortened: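 Growth inhibition, relative to vehicle-treated controls, is the read-out. The test organism is a yeast strain with defined genetic alterations, cln2 rad14.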

[5] = NCI Yeast Anticancer Drug Screen. Data for the bub3 strain (AID 167); conditions: S. cerevisiae bub3 mutant strain, at 50.0 µM, active compounds read high
Procedure, shortened: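 Inhibition values come from growth of compound-treated mutant yeast normalised to vehicle-treated controls.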

[6] = NCI Yeast Anticancer Drug Screen. Data for the mlh1 rad18 strain (AID 175); conditions: S. cerevisiae mlh1 rad18 strain growth inhibition; at 50.0 µM; active compounds read high
Procedure, shortened: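 Cells of a genetically altered yeast strain, deficient in DNA damage repair, were treated with compound. Their growth was then compared with that of vehicle-treated cultures to give inhibition.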

Measured: growth inhibition

O=[N+]([O-])c1cccc(-c2csc(N=Nc3c(O)[nH]c4ccccc34)n2)c1
inactive: [1] -29.6% | [2] -8.9% | [3] -0.3% | [4] -12.9% | [5] 14.2% | [6] 13.3%

CCOC(=O)C1CCC(=O)N1Cc1c[nH]c2ccccc12 (stereo unspecified)
inactive: [1] 3.2% | [2] -12.7% | [3] -5.1% | [4] 1% | [5] 21.4% | [6] -14.7%

CSCCC(NC(C)=O)C(C)=O (stereo unspecified)
inactive: [1] 5.75% | [2] -9.35% | [3] -3.55% | [4] -21.3% | [5] -7.15% | [6] 7.9%

C/C(=C\c1ccccc1)C(=O)C1C(c2ccccc2)CC(=O)C(C)C1c1ccccc1 (stereo unspecified)
inactive: [1] -3.65% | [2] -11.7% | [3] -27.3% | [4] -36.5% | [5] -0.5% | [6] 2.35%

OCC1OC(n2nc(-c3ccccc3)nc2-c2cnccn2)C(O)C(O)C1O (stereo unspecified)
inactive: [1] -37.4% | [2] -35.8% | [3] -31.4% | [4] 3.65% | [5] -46.1% | [6] -43.5%

COc1cc(OC)c(NC(=O)C(Cl)(Cl)Cl)cc1Cl
inactive: [1] 4% | [2] 42% | [3] 5.9% | [4] -17.4% | [5] 30.9% | [6] 27.4%

NC(=O)c1ccccc1Sc1ccccc1C(N)=O
inactive: [1] -4.6% | [2] 2.35% | [3] 5.4% | [4] 2.45% | [5] 1.65% | [6] 0.6%

CN1CCCC(C(=O)O)(c2ccccc2)CC1 (stereo unspecified)
inactive: [1] -17.3% | [2] -5.95% | [3] -19.2% | [4] -35.2% | [5] -14.7% | [6] -24.1%

CC(C)=CCC/C(C)=C\CC/C(C)=C/CO
inactive: [1] -52.5% | [2] -77.8% | [3] -39.6% | [4] -26.1% | [5] -46.7% | [6] -41.5%

C/C(=N/Nc1ccc([N+](=O)[O-])cc1[N+](=O)[O-])c1ccccc1
inactive: [1] -4.25% | [2] -13.2% | [3] -12.7% | [4] -13.8% | [5] 1% | [6] -11%

CC1CC(C)(C)OC(C2CC=CCC2)O1 (stereo unspecified)
inactive: [1] -12.7% | [2] -19.6% | [3] -13.8% | [4] -1.95% | [5] 2.35% | [6] 2.7%

O=C(NCCc1ccccc1)c1ccc(Cl)cc1
inactive: [1] 6.25% | [2] 9.8% | [3] 9.9% | [4] 10.8% | [5] 26% | [6] 1.5%

CCCCC1(CC)COC2(CCCCC2)OC1
inactive: [1] 17.1% | [2] 37% | [3] 13.3% | [4] -22.2% | [5] 6.85% | [6] 6.95%

NS(=O)(=O)c1ccc(NC(=O)Nc2ccc(Cl)cc2[N+](=O)[O-])cc1
inactive: [1] -9.5% | [2] 18.6% | [3] 30.1% | [4] -16.7% | [5] 29.9% | [6] 30.4%

CC1(C)CC23C(=O)N(c4ccccc4)C(=Nc4ccccc4)NC2=CC(C#N)=C(C#N)C3O1 (stereo unspecified)
inactive: [1] 2.6% | [2] -3.9% | [3] 5.3% | [4] 23.9% | [5] 0.85% | [6] -15.8%

COc1cc(C(=O)NC(CCN)(c2ccccc2)c2ccccc2)cc(OC)c1OC
inactive: [1] -2.55% | [2] 30.4% | [3] 14.4% | [4] 10.4% | [5] 43.2% | [6] 29.8%

CCc1ccc[n+](-c2ccncc2CC)c1
inactive: [1] -7.9% | [2] -9.55% | [3] -9.15% | [4] -12.9% | [5] 2.8% | [6] -9.8%

C/C(CCn1[nH]c(=O)ccc1=O)=N\O
inactive: [1] -6.55% | [2] -19.2% | [3] -5.8% | [4] -12.1% | [5] -24.6% | [6] -11.3%

O=c1[nH]c2ccccc2c(=O)n1CCCN1CCN(c2cccc(Cl)c2)CC1
inactive: [1] 22% | [2] 12.4% | [3] 33.8% | [4] -23.4% | [5] 15.8% | [6] 14.8%

O=P(O)(O)c1ccc(I)cc1
inactive: [1] 10.5% | [2] -30.6% | [3] -12.4% | [4] 0.75% | [5] -20.3% | [6] -5.9%

O=C(NCc1ccccc1)/C(=C/c1ccc2c(c1)OCO2)NC(=O)c1ccccc1
inactive: [1] -42% | [2] -50.1% | [3] -28.5% | [4] -6.2% | [5] -15.2% | [6] -22.2%
